Source: PubChem BioAssay AID720580 (National Center for Advancing Translational Sciences (NCATS), 2013)
Several values for one entry are separate records, joined by “and”; a condition that tells them apart may be missing. Equal entries are not always repeated. Hit rate of the full screen: of about 330,000 compounds, about 1,500 (0.45%) were called active. Another 6% or so got no clear call; they are omitted. Calls follow the shape of the full dose curve; tested in A549 cells. The entries come from a sample that favours actives as a whole. Some structures have more than one record in an assay (separate samples or runs), and their calls can disagree.

Assay: qHTS for Stage-Specific Inhibitors of Vaccinia Orthopoxvirus: Venus Reporter Primary qHTS; also: nearly all actives have a fitted effect of over 30% in size
Conditions: Vaccinia virus Venus reporter expression, fluorescence; series mostly up to 36.5 µM; activity change, negative = inhibition: at the top concentration
% is scaled to controls: 0 for no effect and ±100 for the full control effect; potency is read from the fitted curve at half-maximal effect.

Row | Compound | activity change, negative = inhibition | Potency
1 | CC(=CCOc1ccc2ccc(=O)oc2c1)C1=CC(=O)C(C)(C)O1 | – | 3.55 µM (active)
2 | CCCCNC(=O)C[C@@H]1C[C@@]2(C(=O)OCC)CCC=C2N(Cc2cccc3ccccc23)C1=O | -13.2% (inactive) | –
3 | COc1ccc(C(NC(=O)C2CCN(CCCc3ccccc3)CC2)c2cccs2)cc1 (stereo not given) | -17.3% (inactive) | –
4 | CC(C)(C)CC(C)(C)NCC(O)COCCOc1ccc(Br)cc1 (stereo not given) | – | 10 µM (active)
5 | COc1cc(OC)c2c(-c3cccc(-c4cccc(N)c4)c3)cc(=O)oc2c1 | – | 12.6 µM (active)
6 | Cn1c(NN)nc2sc3c(c2c1=O)CCC3 | -13.9% (inactive) | –
7 | O=C1CCN(Cc2ccc(-c3ccccc3)cc2)CCN1Cc1ccccn1 | -10.9% (inactive) | –
8 | CCCC[C@@H]1CN=C(N)N1CCc1cccc(F)c1 | -11.5% (inactive) | –
9 | Brc1cccc[n+]1Cc1cccc(C[n+]2ccccc2Br)c1 | -8.21% (inactive) | –
10 | O=C(Nc1ccccc1)c1ccccc1OCc1ccccc1 | -6.03% (inactive) | –
11 | CCOC(=O)c1cc2cc(OC)ccc2n1C1CCN(C)CC1 | -26.8% (inactive) | –
12 | COc1ccc(OC)c(Cc2nnc(CCC(=O)NC3CCCC3)o2)c1 | -24.9% (inactive) | –
13 | CCc1ccc(-c2nn(-c3ccccc3C)cc2C(=O)N2CCN(C3CCS(=O)(=O)C3)CC2)cc1 (stereo not given) | -1.86% (inactive) | –
14 | COc1ccc(S(=O)(=O)N[C@@H]2C=C[C@@H](CC(=O)N3CCc4ccccc4C3)O[C@@H]2CO)cc1 | -15.7% (inactive) | –
15 | C#CCOCCOCCOCCNc1nc(N2CCN(C(=O)Cn3cc(CCO)nn3)CC2)nc(N2CCN(C(=O)[C@H](CCCCN)n3cc(CCCC)nn3)CC2)n1 | 7.77% (inactive) | –
16 | Cc1cc(Br)cn2c(Cc3ccsc3)c(-c3ccc(C#N)cc3)nc12 | -6.63% (inactive) | –
17 | Cc1c(CCO)sc[n+]1CC(=O)c1ccc2ccccc2c1 | 1.96% (inactive) | –
18 | O=c1c(-c2cccc(Cl)c2)c[nH]n1-c1ccccc1 | -15.6% (inactive) | –
19 | CCCc1ccc(OCc2ccc(C(=O)N/N=C/c3cccc([N+](=O)[O-])c3)o2)c(OC)c1 | – | 7.08 µM (active)
20 | CCCCc1c(-c2ccc(Cl)cc2)ncn1CCc1ccccc1OC | -26.6% (inactive) | –
21 | COC1CC(OC2CC[C@@]3(C=O)C4CC[C@]5(C)C(C6=CC(=O)OC6)CC[C@@]5(O)C4CC[C@]3(O)C2)OC(C)C1O (stereo not given in full) | – | 0.282 µM (active)
22 | S=C(c1ccccc1)N1CCCC1 | -10.5% (inactive) | –
23 | Cc1cccc(N2CCN(c3ccc(NC(=O)/C=C\C(=O)O)cc3)CC2)c1 | -0.657% (inactive) | –
24 | N#Cc1cccc(NC(=O)c2cc(C3CCCCN3C(=O)CCc3ccccc3)on2)c1 (stereo not given) | -6.64% (inactive) | –
25 | Cc1cccc(NC(=O)COC(=O)c2ccccc2OCc2cccc(Br)c2)c1 | -15.5% (inactive) | –

Row | Compound | activity change, negative = inhibition | Potency
26 | Cc1c(Cl)c([N+](=O)[O-])nn1Cc1ccc(C(=O)N/N=C\c2cc(Cl)ccc2O)o1 | – | 5.62 µM (active)
27 | CCCCC(=O)N/N=C/c1c(O)n(CC)c(=S)n(CC)c1=O | – | 12.6 µM (active)
28 | CN(CC(=O)O)C(=O)c1ccccc1 | -1.7% (inactive) | –
29 | Cc1ccc(S(=O)(=O)N2[C@@H](Cc3ccccc3)CO[C@H]2CC(=O)OCc2ccccc2)cc1 | -15.6% (inactive) | –
30 | O=S1(=O)CC(N2CCN(c3ccccn3)CC2)CN1Cc1ccc(F)cc1 (stereo not given) | -8.95% (inactive) | –
31 | CC(C)n1cnc2c(Nc3cccc(Cl)c3)nc(N(CCO)CCCO)nc21 | – | 11.2 µM (active)
32 | CC(C)(C)C1CCC(NC(=O)c2cnn3c2NC(=C2CC2)C=C3C(F)F)CC1 (stereo not given) | -29.1% (inactive) | –
33 | COc1cc(/C=C2\Oc3ccc(C#Cc4ccc(O)cc4)cc3C2=O)cc(OC)c1 | – | 8.91 µM (active)
34 | N#Cc1ccc(C(C(=O)NCc2ccccc2)n2c(=O)c(-c3ccco3)nc3ccccc32)cc1 (stereo not given) | -0.43% (inactive) | –
35 | CCN(CC)c1ncnc2c1ncn2[C@H]1CN(Cc2cccs2)C[C@@H](CO)O1 | -4.26% (inactive) | –
36 | CSc1nc(Nc2ccc(F)cc2)cc(-c2ccccc2)n1 | -18.6% (inactive) | –
37 | COC(=O)Cc1ccc(OC2(C)CCN(Cc3ccc4c(c3)OCCO4)C2)cc1 (stereo not given) | -6.83% (inactive) | –
38 | Cc1cccc(C)c1NC(=O)CN1CCN(c2ccc(F)cc2)CC1 | 9.83% (inactive) | –
39 | Cc1ccccc1-c1csc(C(O)c2cccc(Cl)c2)n1 (stereo not given) | -11.5% (inactive) | –
40 | CCc1ccc(-c2nn(-c3ccccc3)cc2CSC(=N)N)cc1 | – | 11.2 µM (active)
41 | COC(=O)[C@@]12C[C@@H](CC(=O)NCc3cccc(C(F)(F)F)c3)C(=O)N(Cc3ccco3)C1=CCC(C)(C)C2 | -29.1% (inactive) | –
42 | OC(CBr)C[n+]1cccc2cc(Br)ccc21 (stereo not given) | -19.5% (inactive) | –
43 | CC1=C(C(=O)N(C(C)C)C(C)C)CC(CC(=O)NCCCCc2ccccc2)C(=O)N1CCC1=CCCCC1 (stereo not given) | -14.9% (inactive) | –
44 | O=C(Nc1ccccc1)c1ccc2c(c1)OCCCO2 | -17.9% (inactive) | –
45 | COc1ccc(NC(=O)CN2C(=O)NC(C)(c3ccccc3)C2=O)cn1 (stereo not given) | -4.42% (inactive) | –
46 | COc1ccc(C(=O)C(OP(=O)(OC)OC)c2ccccc2OC)cc1 (stereo not given) | -6.83% (inactive) | –
47 | COc1ccc(-c2nn(-c3ccccc3)cc2/C=N/Nc2ccccn2)cc1OC | – | 14.1 µM (active)
48 | CC(=O)c1cccc(-c2cnc3c(NC=O)cc(-c4cccc(C(=O)N(C)C)c4)cn23)c1 | -4.87% (inactive) | –
49 | O=C(Nc1ccc(Cl)c(C(F)(F)F)c1)C1Cc2c(-c3ccccc3Oc3ccccc3)ccnc2O1 (stereo not given) | -1.56% (inactive) | –
50 | O=S1(=O)CC(N2CCN(Cc3ccccc3F)CC2)CN1Cc1cn(Cc2ccccc2)nn1 (stereo not given) | -1.01% (inactive) | –

Row | Compound | activity change, negative = inhibition | Potency
51 | COc1ccc(NC(=O)c2cnc(NS(=O)(=O)c3ccccc3)nc2)cc1 | -3.79% (inactive) | –
52 | COc1ccc(-c2c(C)cc3oc(=O)cc(-c4ccccc4)c3c2C)cc1F | -20.5% (inactive) | –
53 | Cc1cccc(NC(=O)NC(=S)NC(=O)c2ccccc2)c1 | – | 10 µM (active)
54 | CN(C)CCNC(=O)Nc1cccc(Cl)c1Cl | -9.74% (inactive) | –
55 | CC1(C(=O)Nc2ccc3c(c2)OCCO3)CCN1C(=O)Cc1cc(F)ccc1F (stereo not given) | -1.79% (inactive) | –
56 | COC(=O)[C@]12CCCCC=C1N(Cc1ccco1)C(=O)[C@H](CC(=O)NCCCCc1ccccc1)C2 | -2.07% (inactive) | –
57 | CCCCOc1ccc(C(=O)NO)cc1 | -14.6% (inactive) | –
58 | CC[C@H]1CN2CCc3cc(OC)c(OC)cc3[C@@H]2C[C@@H]1C[C@H]1NCCc2cc(OC)c(OC)cc21 | – | 0.562 µM (active)
59 | O=C(NC1CCCC1)C1c2ccccc2OCC(=O)N1Cc1ccccc1 (stereo not given) | 0.451% (inactive) | –
60 | CCOC(=O)C1CCCN(C(=O)/C=C/c2ccc(OC)cc2)C1 (stereo not given) | -0.189% (inactive) | –
61 | C/C=C/NNC(=O)Cc1ccc(OC)cc1 | – | 10 µM (active)
62 | CC(=O)Nc1ccc(-c2csc(NC=C3C(=O)OC(C)(C)OC3=O)n2)cc1 | – | 4.47 µM (active)
63 | COc1ccc(-c2nc3ccc(Br)cn3c2Cc2ccc(C)cc2)cc1OC | -0.743% (inactive) | –
64 | C#CCOCCOCCOCCNc1nc(N2CCN(C(=O)[C@H](CCCCN)n3cc(CCC(=O)O)nn3)CC2)nc(N2CCN(C(=O)[C@H](CCCCN)n3cc(CC(C)O)nn3)CC2)n1 (stereo not given in full) | -7.26% (inactive) | –
65 | Nc1nc(SCc2ccc([N+](=O)[O-])cc2)c2ncn(C3OC(CO)C(O)C3O)c2n1 (stereo not given) | -18.7% (inactive) | –
66 | COc1cccc(C(O)c2nc(-c3ccc(C)c(C)c3)cs2)c1 (stereo not given) | -9.02% (inactive) | –
67 | CN1CCc2cc3c(cc2[C@H]1[C@@H]1OC(=O)c2c1ccc1c2OCO1)OCO3 | -15.2% (inactive) | –
68 | CCOc1cc(N2CCOCC2)c(OCC)cc1NC(=O)COc1cccc(Cl)c1 | -18.9% (inactive) | –
69 | O=C(c1cnn2c1NC(=C1CC1)C=C2C(F)F)N1CCc2ccccc2C1 | -21.9% (inactive) | –
70 | Cc1ccc(-c2nn(-c3ccccc3)cc2/C=N/NC(=O)c2ccc3c(c2)OCO3)cc1 | -19.4% (inactive) | –
71 | CCOC(=O)C1=CC[C@@H](c2ccccc2)N(S(=O)(=O)c2ccc(C)cc2)[C@H]1c1ccc(CC)cc1 | 2.38% (inactive) | –
72 | COc1ccc(NC(=O)CN(C)CC(=O)Nc2cccc(C(F)(F)F)c2)cc1 | -12.9% (inactive) | –
73 | CSc1ncc(Sc2ccccc2)c(C(=O)O)n1 | 2.49% (inactive) | –
74 | COc1ccc2c(c1O)-c1cccc3c1[C@@H](C2)N(C)CC3 | -9.77% (inactive) | –
75 | COc1ccc(C(C(=O)Nc2c(C)cccc2C)N2CCN(c3ccc(C)cc3)CC2)cc1 (stereo not given) | -3.04% (inactive) | –

Row | Compound | activity change, negative = inhibition | Potency
76 | CC(=O)c1cccc(-c2cnc3c(NC=O)cc(-c4ccc(N(C)C)cc4)cn23)c1 | 19.6% (inactive) | –
77 | COc1ccc(OC)c(NC(=O)C2(C)CCN2C(=O)Cc2ccccc2)c1 (stereo not given) | -2.79% (inactive) | –
78 | CN(C)c1ccc(/C=N\Nc2ccc([N+](=O)[O-])cc2[N+](=O)[O-])cc1Cl | -16.2% (inactive) | –
79 | CN(Cc1ccccc1)c1ccc(/C=C/c2ccnc3ccccc23)cc1 | -10.8% (inactive) | –
80 | CCOC(=O)[C@]12CCCC=C1N(CCC1=CCCCC1)C(=O)[C@H](CC(=O)N1CCOCC1)C2 | -24.7% (inactive) | –
81 | O=c1c2ccccc2[nH]c(=S)n1-c1cccc(Cl)c1 | -16.2% (inactive) | –
82 | c1ccc2c(c1)[I+]c1ccccc1-2 | – | inactive and 10 µM (active)
83 | CC(=O)/C(=N\Nc1ccc(Cl)cc1Cl)Sc1cccc2cccnc12 | – | 10 µM (active)
84 | CC(C)(C)c1ccc(C(=O)C[N+]2(C)CCCc3ccccc32)cc1 (stereo not given) | -21.8% (inactive) | –
85 | COc1cccc(CNCCc2c[nH]c3ccccc23)c1OCc1ccccc1F | – | 10 µM (active)
86 | COC1=C(N2CCOCC2)C(=O)c2ccccc2C1=O | 5.75% (inactive) | –
87 | COC(=O)NC1(C(F)(F)F)NC(=O)N(C2CCCCC2)C1=O (stereo not given) | -9.65% (inactive) | –
88 | Cc1ccc(-c2nc3c(Cl)cc(C(F)(F)F)cn3c2Cc2cccc(Cl)c2)cc1 | 6.36% (inactive) | –
89 | Cc1ccc(C)c(-n2c(SCC(=O)O)nc3sc4c(c3c2=O)CCCC4)c1 | -18.6% (inactive) | –
90 | O=C(CSc1nc2ccccc2[nH]1)Nc1nc(-c2ccccc2)c(-c2ccccc2)o1 | -7.22% (inactive) | –
91 | O=c1[nH]c(N2CCN(Cc3ccc4c(c3)OCO4)CC2)nc2c1CCCC2 | -2.01% (inactive) | –
92 | CC(C)C[C@H](CO)Nc1nc(N(C)c2cccc(Cl)c2)c2ncn(C(C)C)c2n1 | -28.6% (inactive) | –
93 | Cn1c(=O)[nH]c(=O)c2c1nc(N1CCN(C(c3ccccc3)c3ccccc3)CC1)n2CCO | – | 12.6 µM (active)
94 | CC1=C(C(=O)Nc2ccccc2)SCCO1 | -8.62% (inactive) | –
95 | O=[N+]([O-])c1ccc(F)cc1Oc1nc(-c2cccnc2)nc2ccccc12 | – | 5.01 µM (active)
96 | CCOC(=O)[C@]12CCC=C1N(CCC1=CCCCC1)C(=O)[C@H](CC(=O)NCc1ccc(C)o1)C2 | -2.7% (inactive) | –
97 | OC(Cc1ccc2ccccc2n1)c1ccc(Cl)c(Cl)c1 (stereo not given) | -26.4% (inactive) | –
98 | CCCCCc1c(Cc2ccccc2)ncn1CCc1ccccc1OC | – | 1.41 µM (active)
99 | COc1ccc(CC(=O)Nc2ccc(C(=O)NC(C)(C)C)cc2)cc1 | -5.09% (inactive) | –
100 | COc1cccc(NC(=O)C2(C)CCN2Cc2ccccc2Cl)c1 (stereo not given) | -19.1% (inactive) | –
